Experiment [1] concerns the target T1, Rhodopsin kinase GRK7 (Homo sapiens) (UniProt Q8WTQ7).
T1 sequence (whole entry): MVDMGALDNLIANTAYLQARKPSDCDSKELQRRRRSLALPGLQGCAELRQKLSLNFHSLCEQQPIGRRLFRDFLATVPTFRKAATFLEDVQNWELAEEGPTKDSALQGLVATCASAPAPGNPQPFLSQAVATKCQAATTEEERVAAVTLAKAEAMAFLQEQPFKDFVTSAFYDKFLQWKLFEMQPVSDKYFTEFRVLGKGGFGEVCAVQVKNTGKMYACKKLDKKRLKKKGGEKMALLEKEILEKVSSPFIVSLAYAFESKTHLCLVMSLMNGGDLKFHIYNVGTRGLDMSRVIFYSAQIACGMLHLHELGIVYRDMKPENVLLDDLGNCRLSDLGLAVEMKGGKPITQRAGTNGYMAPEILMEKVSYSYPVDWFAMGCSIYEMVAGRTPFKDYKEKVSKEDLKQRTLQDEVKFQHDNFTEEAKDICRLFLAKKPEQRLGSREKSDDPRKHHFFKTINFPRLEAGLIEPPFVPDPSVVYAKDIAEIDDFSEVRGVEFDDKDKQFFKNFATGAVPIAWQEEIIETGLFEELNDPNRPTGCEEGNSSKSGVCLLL
The note with it: at 10 µM.

For experiment [2], the target named is Glycogen synthase kinase-3 alpha (Homo sapiens) (UniProt P49840). The note with it: at 1 µM.
The target is the same in experiment [3]. The note with it: at 10 µM.
The target of experiment [4] is Glycogen synthase kinase-3 beta (Homo sapiens) (UniProt P49841). The note with it: at 1 µM.
Experiment [5] has the same target. The note with it: at 10 µM.
Experiment [6] deals with Homeodomain-interacting protein kinase 1 (Homo sapiens) (UniProt Q86Z02). Particulars: at 1 µM.
Experiment [7] addresses Homeodomain-interacting protein kinase 2 (Homo sapiens) (UniProt Q9H2X6). The note with it: at 1 µM.
Experiment [8] shares this target. Particulars: at 10 µM.
In experiment [9] the target is Homeodomain-interacting protein kinase 3 (Homo sapiens) (UniProt Q9H422). The note with it: at 1 µM.
The target is the same in experiment [10]. The note with it: at 10 µM.
Experiment [11] addresses T2, Serine/threonine-protein kinase haspin (Homo sapiens) (UniProt Q8TF76).
T2 sequence (whole entry): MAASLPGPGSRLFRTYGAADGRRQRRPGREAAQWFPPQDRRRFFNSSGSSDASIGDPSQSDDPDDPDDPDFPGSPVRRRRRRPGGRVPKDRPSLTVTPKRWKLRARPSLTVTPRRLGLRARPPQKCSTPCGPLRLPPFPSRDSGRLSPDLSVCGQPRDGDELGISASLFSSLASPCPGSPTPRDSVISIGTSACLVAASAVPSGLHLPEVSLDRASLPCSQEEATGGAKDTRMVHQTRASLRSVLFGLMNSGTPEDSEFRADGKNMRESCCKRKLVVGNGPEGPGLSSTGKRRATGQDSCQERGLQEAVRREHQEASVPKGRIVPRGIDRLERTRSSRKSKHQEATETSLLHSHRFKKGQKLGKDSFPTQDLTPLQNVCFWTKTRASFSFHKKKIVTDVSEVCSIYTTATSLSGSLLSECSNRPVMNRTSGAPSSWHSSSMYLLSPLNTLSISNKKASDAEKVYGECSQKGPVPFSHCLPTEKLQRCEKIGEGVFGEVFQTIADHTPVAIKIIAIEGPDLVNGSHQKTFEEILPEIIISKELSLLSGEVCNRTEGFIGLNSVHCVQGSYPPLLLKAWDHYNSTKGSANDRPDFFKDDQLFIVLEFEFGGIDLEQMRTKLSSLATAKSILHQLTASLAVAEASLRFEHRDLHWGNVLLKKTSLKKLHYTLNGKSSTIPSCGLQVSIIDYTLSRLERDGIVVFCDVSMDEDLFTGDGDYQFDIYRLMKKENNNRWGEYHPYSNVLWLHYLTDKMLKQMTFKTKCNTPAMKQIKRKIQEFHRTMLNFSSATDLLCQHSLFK
The note with it: at 1 µM.

In experiment [12] the target is T2, Serine/threonine-protein kinase haspin (Homo sapiens). Particulars: at 10 µM.
In experiment [13] the target is Tyrosine-protein kinase HCK (Homo sapiens) (UniProt P08631). Particulars: at 1 µM.
Experiment [14] shares this target. Particulars: at 10 µM.
Experiment [15] shares this target. The note with it: at 1 µM. The source holds these as a separate data set.
Experiment [16] shares this target. The note with it: at 10 µM. The source holds these as a separate data set.
In experiment [17] the target is Insulin-like growth factor 1 receptor (Homo sapiens) (UniProt P08069). The note with it: at 1 µM.
The target is the same in experiment [18]. The note with it: at 10 µM.
Experiment [19] addresses T3, Protein kinase C zeta type (Homo sapiens) (UniProt Q05513).
T3 sequence (whole entry): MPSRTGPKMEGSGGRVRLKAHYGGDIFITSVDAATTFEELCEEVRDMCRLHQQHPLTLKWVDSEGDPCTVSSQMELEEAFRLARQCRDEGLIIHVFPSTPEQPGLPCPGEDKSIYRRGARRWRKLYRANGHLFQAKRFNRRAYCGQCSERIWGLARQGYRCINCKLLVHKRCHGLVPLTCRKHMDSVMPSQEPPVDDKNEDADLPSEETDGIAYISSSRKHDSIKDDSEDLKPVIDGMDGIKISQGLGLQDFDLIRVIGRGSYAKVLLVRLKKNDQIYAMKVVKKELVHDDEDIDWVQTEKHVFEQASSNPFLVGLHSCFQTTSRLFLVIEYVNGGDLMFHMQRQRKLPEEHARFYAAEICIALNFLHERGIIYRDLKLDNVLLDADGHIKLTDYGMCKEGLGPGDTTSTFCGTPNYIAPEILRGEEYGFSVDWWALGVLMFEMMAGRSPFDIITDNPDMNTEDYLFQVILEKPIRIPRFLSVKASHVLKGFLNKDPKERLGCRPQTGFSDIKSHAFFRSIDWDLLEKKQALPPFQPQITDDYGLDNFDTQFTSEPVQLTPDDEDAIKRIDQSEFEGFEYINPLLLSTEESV
Particulars: at 10 µM.

Experiment [20] has as its target Homeodomain-interacting protein kinase 1 (Homo sapiens) (UniProt Q86Z02). Particulars: at 10 µM.

Homeodomain-interacting protein kinase 1 (Homo sapiens), sequence (Q86Z02 whole entry, looked up): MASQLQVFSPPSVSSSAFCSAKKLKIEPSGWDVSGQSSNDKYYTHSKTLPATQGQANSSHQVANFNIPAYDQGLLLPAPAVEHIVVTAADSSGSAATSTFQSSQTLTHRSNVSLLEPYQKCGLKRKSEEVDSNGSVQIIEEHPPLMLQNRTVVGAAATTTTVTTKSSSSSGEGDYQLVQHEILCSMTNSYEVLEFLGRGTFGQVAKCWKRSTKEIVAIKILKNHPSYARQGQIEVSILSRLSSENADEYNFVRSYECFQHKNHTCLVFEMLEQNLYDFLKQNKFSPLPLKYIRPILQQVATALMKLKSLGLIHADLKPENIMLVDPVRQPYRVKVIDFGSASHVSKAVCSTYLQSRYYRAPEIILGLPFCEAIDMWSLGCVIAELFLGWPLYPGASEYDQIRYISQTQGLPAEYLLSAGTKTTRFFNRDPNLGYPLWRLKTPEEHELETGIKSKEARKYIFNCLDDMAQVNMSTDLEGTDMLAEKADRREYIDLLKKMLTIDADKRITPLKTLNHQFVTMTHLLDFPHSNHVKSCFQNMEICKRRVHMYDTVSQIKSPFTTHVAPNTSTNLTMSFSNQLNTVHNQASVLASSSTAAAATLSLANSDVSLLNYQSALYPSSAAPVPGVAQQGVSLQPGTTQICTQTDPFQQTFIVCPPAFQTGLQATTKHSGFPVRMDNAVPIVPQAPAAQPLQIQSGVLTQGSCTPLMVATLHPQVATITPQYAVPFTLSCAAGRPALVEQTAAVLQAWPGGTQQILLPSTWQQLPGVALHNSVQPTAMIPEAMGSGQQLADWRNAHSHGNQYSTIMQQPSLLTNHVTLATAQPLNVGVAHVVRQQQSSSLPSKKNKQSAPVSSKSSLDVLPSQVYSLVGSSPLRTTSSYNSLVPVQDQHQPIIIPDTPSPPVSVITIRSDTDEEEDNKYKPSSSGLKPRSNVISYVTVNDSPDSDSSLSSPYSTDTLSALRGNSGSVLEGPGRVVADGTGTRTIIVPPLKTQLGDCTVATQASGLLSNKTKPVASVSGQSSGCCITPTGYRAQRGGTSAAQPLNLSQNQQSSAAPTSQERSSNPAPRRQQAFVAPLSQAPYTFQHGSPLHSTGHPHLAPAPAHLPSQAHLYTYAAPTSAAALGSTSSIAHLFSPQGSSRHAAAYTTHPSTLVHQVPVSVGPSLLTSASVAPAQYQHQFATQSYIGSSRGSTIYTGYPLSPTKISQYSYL
Homeodomain-interacting protein kinase 3 (Homo sapiens), sequence (Q9H422 whole entry, looked up): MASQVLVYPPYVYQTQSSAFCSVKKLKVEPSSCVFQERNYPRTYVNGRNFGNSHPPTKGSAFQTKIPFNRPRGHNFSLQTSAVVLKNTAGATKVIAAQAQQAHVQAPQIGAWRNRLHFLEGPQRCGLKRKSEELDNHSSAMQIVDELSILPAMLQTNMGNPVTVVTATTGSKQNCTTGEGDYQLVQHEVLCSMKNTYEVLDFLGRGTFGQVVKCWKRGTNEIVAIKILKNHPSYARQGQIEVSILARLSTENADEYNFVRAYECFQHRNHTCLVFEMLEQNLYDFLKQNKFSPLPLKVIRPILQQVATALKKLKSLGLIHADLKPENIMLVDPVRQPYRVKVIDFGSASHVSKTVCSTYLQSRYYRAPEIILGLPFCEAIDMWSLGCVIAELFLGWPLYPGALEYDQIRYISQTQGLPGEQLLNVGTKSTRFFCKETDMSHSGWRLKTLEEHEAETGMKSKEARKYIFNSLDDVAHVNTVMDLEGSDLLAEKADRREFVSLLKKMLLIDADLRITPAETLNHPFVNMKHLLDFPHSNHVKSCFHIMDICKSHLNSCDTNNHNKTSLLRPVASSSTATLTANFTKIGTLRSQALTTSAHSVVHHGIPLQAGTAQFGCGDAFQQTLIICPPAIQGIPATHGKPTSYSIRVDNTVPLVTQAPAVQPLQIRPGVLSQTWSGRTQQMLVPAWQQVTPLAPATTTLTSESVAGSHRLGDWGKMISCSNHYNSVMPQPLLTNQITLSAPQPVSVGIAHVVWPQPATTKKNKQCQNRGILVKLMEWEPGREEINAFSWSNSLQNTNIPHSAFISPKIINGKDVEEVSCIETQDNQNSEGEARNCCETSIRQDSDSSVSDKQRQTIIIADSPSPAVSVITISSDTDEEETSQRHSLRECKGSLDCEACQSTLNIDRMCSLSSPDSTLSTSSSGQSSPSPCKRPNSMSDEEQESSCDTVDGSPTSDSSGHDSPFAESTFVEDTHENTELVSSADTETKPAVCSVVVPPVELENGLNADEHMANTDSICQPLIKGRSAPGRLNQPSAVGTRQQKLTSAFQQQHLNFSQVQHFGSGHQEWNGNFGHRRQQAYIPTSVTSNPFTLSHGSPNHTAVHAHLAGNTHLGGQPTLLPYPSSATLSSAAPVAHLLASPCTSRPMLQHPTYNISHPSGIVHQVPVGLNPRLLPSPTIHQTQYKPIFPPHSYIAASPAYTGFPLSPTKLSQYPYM
Homeodomain-interacting protein kinase 2 (Homo sapiens), sequence (Q9H2X6 whole entry, looked up): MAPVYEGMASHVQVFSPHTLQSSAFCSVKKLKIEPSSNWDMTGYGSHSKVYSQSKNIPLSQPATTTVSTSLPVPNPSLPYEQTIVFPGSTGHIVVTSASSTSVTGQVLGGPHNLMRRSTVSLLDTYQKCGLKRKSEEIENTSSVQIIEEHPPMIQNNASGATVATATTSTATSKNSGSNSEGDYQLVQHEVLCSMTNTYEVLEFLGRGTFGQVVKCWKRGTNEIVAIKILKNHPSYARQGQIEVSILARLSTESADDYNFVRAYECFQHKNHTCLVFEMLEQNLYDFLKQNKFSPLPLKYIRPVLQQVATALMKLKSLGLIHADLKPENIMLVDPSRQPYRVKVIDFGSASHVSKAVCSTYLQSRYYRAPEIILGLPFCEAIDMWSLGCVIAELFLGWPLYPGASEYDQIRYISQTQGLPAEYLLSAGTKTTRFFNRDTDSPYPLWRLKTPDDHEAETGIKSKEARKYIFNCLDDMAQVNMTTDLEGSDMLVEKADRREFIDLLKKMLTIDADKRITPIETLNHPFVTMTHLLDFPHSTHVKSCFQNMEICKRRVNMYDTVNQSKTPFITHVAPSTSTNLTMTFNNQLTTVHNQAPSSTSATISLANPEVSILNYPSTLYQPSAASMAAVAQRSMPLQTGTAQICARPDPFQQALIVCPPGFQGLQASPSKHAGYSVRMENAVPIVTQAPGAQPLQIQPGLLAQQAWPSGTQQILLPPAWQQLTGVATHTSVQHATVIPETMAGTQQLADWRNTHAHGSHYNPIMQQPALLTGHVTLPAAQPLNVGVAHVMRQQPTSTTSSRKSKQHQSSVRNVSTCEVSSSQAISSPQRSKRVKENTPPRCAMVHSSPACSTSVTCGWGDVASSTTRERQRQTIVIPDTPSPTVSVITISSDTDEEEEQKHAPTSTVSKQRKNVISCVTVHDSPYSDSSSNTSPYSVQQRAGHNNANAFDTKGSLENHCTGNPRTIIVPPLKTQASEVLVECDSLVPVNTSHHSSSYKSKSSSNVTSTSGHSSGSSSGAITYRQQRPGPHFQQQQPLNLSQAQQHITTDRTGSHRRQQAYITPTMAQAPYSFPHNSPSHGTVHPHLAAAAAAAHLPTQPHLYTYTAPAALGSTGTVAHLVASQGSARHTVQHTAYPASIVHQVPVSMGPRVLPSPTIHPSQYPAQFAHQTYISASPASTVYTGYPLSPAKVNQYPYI
Glycogen synthase kinase-3 alpha (Homo sapiens), sequence (P49840 2-483 limits assumed): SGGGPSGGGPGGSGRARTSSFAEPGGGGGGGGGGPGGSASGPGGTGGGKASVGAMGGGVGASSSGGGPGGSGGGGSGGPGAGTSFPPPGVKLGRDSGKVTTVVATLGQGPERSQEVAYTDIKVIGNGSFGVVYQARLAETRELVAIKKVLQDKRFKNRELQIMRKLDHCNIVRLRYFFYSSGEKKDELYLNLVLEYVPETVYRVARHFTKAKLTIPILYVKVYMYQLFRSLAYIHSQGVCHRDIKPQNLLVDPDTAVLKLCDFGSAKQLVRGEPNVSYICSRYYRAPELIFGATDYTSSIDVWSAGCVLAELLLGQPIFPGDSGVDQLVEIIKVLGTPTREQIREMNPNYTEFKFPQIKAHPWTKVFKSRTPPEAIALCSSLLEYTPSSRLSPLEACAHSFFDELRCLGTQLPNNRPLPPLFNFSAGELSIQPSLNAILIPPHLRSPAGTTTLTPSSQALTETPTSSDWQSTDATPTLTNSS
Tyrosine-protein kinase HCK (Homo sapiens), sequence (P08631 2-526 limits assumed): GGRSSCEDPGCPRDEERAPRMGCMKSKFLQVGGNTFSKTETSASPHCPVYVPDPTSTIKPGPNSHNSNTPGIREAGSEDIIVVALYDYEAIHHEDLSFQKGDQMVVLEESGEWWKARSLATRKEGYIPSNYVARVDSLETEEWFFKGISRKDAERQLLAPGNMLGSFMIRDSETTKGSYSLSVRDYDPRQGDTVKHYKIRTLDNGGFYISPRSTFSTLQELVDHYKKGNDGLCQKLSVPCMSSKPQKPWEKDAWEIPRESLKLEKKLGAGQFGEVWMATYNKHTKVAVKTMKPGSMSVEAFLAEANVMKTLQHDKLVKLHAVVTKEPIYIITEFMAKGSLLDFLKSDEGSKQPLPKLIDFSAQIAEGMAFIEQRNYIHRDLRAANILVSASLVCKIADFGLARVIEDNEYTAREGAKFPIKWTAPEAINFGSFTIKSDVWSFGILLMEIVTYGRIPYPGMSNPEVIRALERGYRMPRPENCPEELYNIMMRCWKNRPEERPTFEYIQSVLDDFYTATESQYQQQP
Glycogen synthase kinase-3 beta (Homo sapiens), sequence (P49841 whole entry, looked up): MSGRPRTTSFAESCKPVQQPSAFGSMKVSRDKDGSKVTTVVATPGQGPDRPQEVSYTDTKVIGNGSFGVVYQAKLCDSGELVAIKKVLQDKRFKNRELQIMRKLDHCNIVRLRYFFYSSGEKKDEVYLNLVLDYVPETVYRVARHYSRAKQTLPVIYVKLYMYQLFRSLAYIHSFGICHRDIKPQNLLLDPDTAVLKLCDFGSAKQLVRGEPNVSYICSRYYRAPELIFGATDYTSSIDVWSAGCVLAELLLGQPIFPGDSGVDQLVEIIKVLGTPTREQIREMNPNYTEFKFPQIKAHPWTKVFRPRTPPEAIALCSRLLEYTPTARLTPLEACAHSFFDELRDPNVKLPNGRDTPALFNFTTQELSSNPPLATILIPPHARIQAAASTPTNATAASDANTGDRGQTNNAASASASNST

Regarding `O=[N+]([O-])c1ccc(-c2nc(-c3ccc(F)cc3)c(-c3ccncc3)[nH]2)cc1`, the residual activity in [1] was 92%; in [2] it was 99%; in experiment [3], 84%; in [4], 73%; in experiment [5], 83%; in [6], 111%. Further, the residual activity in [7] was 107%; in experiment [8] it was 100%; in experiment [9], 110%; in experiment [10] it was 109%; in experiment [11], 86%; in experiment [12] it was 77%. Also, the residual activity in [13] turned out to be 77%; in experiment [14], 29%; in experiment [15], 97%; in experiment [16], 97%; in [17] it was 114%; in [18] it was 141%. In addition, the residual activity in experiment [19] was 103%.

In the case of `CO[C@@H]1[C@H](N(C)C(=O)c2ccccc2)C[C@H]2O[C@]1(C)n1c3ccccc3c3c4c(c5c6ccccc6n2c5c31)C(=O)NC4`, the residual activity was 3% in experiment [1]; 17% in experiment [2]; 14% in [3]; 39% in [4]; 19% in [5]; 95% in experiment [6]. Moreover, the residual activity in experiment [20] was determined as 83%; in [7], 75%; in [8], 35%; in experiment [9] it was 80%; in [10] it was 68%; in [11] it was 78%. Further, the residual activity amounted to 43% in [12]; 7% in experiment [13]; 5% in experiment [14]; 12% in experiment [16]; 115% in experiment [17]; 68% in experiment [18]. The residual activity in experiment [19] was 102%.

With `Cc1cncc2cccc(S(=O)(=O)N3CCCN(C(=O)CN)C[C@H]3C)c12`, the residual activity in [1] worked out at 28%; in experiment [6], 94%; in [11], 91%; in experiment [12], 62%; in experiment [13], 69%; in experiment [14], 60%. Also, the residual activity in experiment [15] came to 98%; in [16], 73%; in experiment [17], 134%; in [19], 50%.

Regarding `CCC(=O)Nc1ccc2ncnc(Nc3cccc(Br)c3)c2c1`, the residual activity in experiment [1] is 86%; in experiment [2], 125%; in experiment [3], 142%; in experiment [4], 108%; in experiment [5] it was 96%; in experiment [6], 98%. The residual activity in experiment [20] was determined as 105%; in experiment [7] it was 104%; in [8], 103%; in [9], 92%; in experiment [10] it was 99%; in experiment [11], 109%. The residual activity turned out to be 62% in experiment [12]; 82% in [13]; 45% in experiment [14]; 86% in experiment [15]; 66% in experiment [16]; 132% in experiment [17]. Besides, the residual activity worked out at 116% in [18] and 119% in [19].

`C[C@@H](N)[C@H]1CC[C@H](C(=O)Nc2ccncc2)CC1`: the residual activity was found to be 89% in [1]; 75% in [2]; 68% in experiment [3]; 105% in [4]; 84% in [5]; 102% in experiment [6]. Further, the residual activity in experiment [20] is 109%; in [7], 103%; in [8], 101%; in experiment [9] it was 91%; in experiment [10], 95%; in experiment [11], 109%. The residual activity in experiment [12] stood at 97%; in [14], 94%; in experiment [15] it was 91%; in [16] it was 97%; in experiment [17], 111%; in experiment [18], 109%. Further, the residual activity in experiment [19] worked out at 76%.

`CCN(CC)C(=O)c1ccc(Nc2nc(OCC3CCCCC3)c3nc[nH]c3n2)cc1`: the residual activity in experiment [1] was 78%; in experiment [2], 72%; in experiment [3] it was 15%; in experiment [4], 75%; in [5], 26%; in [8], 28%. The residual activity amounted to 99% in [9]; 62% in [10]; 31% in experiment [13]; 5% in experiment [14]; 43% in experiment [15]; 7% in [16]. In addition, the residual activity in experiment [19] was 95%.

Regarding `COc1cc2ncnc(Nc3ccc(NC(=O)c4ccccc4)cc3)c2cc1OC`, the residual activity in experiment [1] stood at 95%; in experiment [4], 97%; in experiment [5], 104%; in experiment [6] it was 102%; in experiment [20], 97%; in [7], 99%. The residual activity in [8] turned out to be 87%; in [9] it was 101%; in experiment [10] it was 90%; in [11], 92%; in [12], 59%; in experiment [13] it was 69%. Further, the residual activity turned out to be 20% in experiment [14]; 100% in experiment [15]; 60% in [16]; 135% in [18]; 103% in experiment [19].

For `N#CC(C#N)=C(N)/C(C#N)=C/c1ccc(O)cc1`, the residual activity came to 91% in experiment [1]; 83% in experiment [4]; 88% in [5]; 97% in experiment [6]; 99% in [20]; 91% in experiment [7]. Moreover, the residual activity in experiment [8] was determined as 78%; in experiment [11] it was 88%; in experiment [12], 65%; in experiment [13] it was 84%; in [14], 64%; in experiment [15] it was 99%. Moreover, the residual activity in experiment [16] worked out at 87%.

What is called residual activity is the signal under treatment as a percentage of the control signal.
